ATXN2 expr inh: ATXN2 expression inhibition | HEK-293 ATXN2-luciferase reporter, luminescence, 24 h | Potency, µM (doses to about 57 µM), inactives show at the top dose activity change, negative = inhibition, usual class: inhibitors | 0.72% of 360,000 active | AID 1745845; also: potency is read from the fitted curve at half-maximal effect; % is scaled to controls: 0 for no effect and ±100 for the full control effect; nearly all actives have a fitted effect of over 55% in size
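qHTS (up to 57 uM final) was run with 24 h compound exposure of reporter cells at 37 °C. Each well was multiplexed: SteadyGlo luminescence measured ATXN2-luciferase expression after a fluorogenic Gly-Phe-AFC viability readout (25 uM final).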
PINK1 expr mod: modulators of PINK1 expression; PINK1 immunofluorescence, high-content cytometry, 24 h; Potency, µM (highest dose often 76.6 µM), without a hit: at the highest dose activation (PINK1 increase), hits mostly activators; 0.2% of 410,000 active; AID 624263; active = well fitted activation curve with a large enough effect; inconclusive = small, poorly fitted or top-dose-only effect; cell line not stated here; also: potency is read from the fitted curve at half-maximal effect; % of control where 0% means no effect; nearly all actives have a fitted effect of over 65% in size
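A stable cell line was treated with compounds at 5 concentrations for 24 hours, with CCCP as control. PINK1 levels and mitochondrial localization were measured by immunofluorescence with mitochondrial, cell and nuclear markers after fixation, read by laser-scanning cytometry.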
ATXN viability: viability counter-screen for ATXN expression inhibitors. Potency, µM (top dose mostly 56.7 µM), usual class: cytotoxic. S2 cells (HEK-293 line with an ATXN2-luciferase reporter) viability, CellTiter-Fluor protease fluorescence, 24 h. 0.49% of 400,000 active; also: potency is read from the fitted curve at half-maximal effect; nearly all actives have a fitted effect of over 40% in size
MCF10A rereplic: induces DNA re-replication in MCF 10a normal breast cells; Potency, µM (doses to about 46.1 µM), inactives show at the highest dose activity, positive = re-replication, hits mostly activators; MCF 10A DNA re-replication, Hoechst nuclear intensity, 48 h; 2.9% of 350,000 active; also: potency is read from the fitted curve at half-maximal effect; % of control where 0% means no effect; nearly all actives have a fitted effect of over 50% in size
IL-1B inflam inh: inflammasome signaling inhibition, IL-1 beta readout; THP-1 LPS/ATP IL-1B secretion, AlphaLISA, 16 h; stronger effect = lower value; 4.7% of 360,000 active; activity change, % at 57.5 µM; AID 743279; in the data active = activity change below about -50%; inconclusive = mostly about -30% to -49%; also: % is scaled to controls: 0 for no effect and ±100 for the full control effect
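THP-1 cells pretreated 1 hr with compounds (up to 57.5 uM final), then stimulated with LPS (250 ng/mL final) plus ATP (1.25 mM final); secreted IL-1B measured by AlphaLISA after 16 hr, decreased signal indicating inhibition.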
SW480 rerep: DNA re-replication induction in SW480 cells; SW480 DNA re-replication, Hoechst DNA content imaging, 48 h; Potency, µM (doses to about 46.1 µM), for inactives: at the highest dose re-replication activation, usual class: activators; 1.8% of 340,000 active; AID 624297; also: potency is read from the fitted curve at half-maximal effect; % of control where 0% means no effect; nearly all actives have a fitted effect of over 55% in size
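Hoechst fluorescence of nuclei (405 nm excitation, 500-530 nm emission) measured by plate-scanning imager after 48 hr compound exposure at 37 C; re-replication scored as increased number of nuclei with elevated intensity.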
An asterisk follows results filed as active; i = inactive; u = inconclusive; x = no result shown; [ ] = another dose, or the depositor's remark. Hits are enriched below; roughly 7.1% of the tested compounds scored in any of these assays. Unless noted, calls follow the shape of the dose curve; as a rule, active = well fitted curve in the direction sought with a large enough effect; inconclusive = small, poorly fitted or top-dose-only effect, or another doubt; inactive = no such curve, though single readings can be large; an effect the other way counts as inactive or inconclusive.

SMILES	ATXN2 expr inh	PINK1 expr mod	ATXN viability	MCF10A rereplic	IL-1B inflam inh	SW480 rerep
CCOC(=O)Cc1csc(NC(=O)CCCCCN2C(=O)c3ccccc3C2=O)n1	6%	0%[38.3 µM]	i	u	-56*	u
N#Cc1c(NCCN)nc(NCc2ccccc2)c2c1CCN(Cc1ccccc1)C2	8%	1%	i	u	u	21µM*
N=c1c2c(ncn1Cc1ccco1)Oc1c(ccc3ccccc13)C2c1ccccc1 (centres undefined)	u	-2%	u	94%	u	u
COc1ccc(Nc2nc(N3CCCCC3)nc3ccccc23)c(OC)c1	u	u	u	25%	-62*	-3%
O=C(Nc1ccc(OC(F)(F)F)cc1)Nc1cccc([N+](=O)[O-])c1	u	u	16µM*	12µM*	-106*	u
N#Cc1c(-c2ccccc2)nc(SCc2ccc(Cl)cc2)[nH]c1=O	25%	1%	i	u	-54*	-12%
COc1ccccc1Nc1nn2c(=O)c3ccc(C(=O)NCCCOC(C)C)cc3nc2s1	-23%	10%	i	x	x	x
COC(=O)c1ccccc1NC(=O)CN1CCC(n2nnc3cc(C(F)(F)F)ccc32)CC1	-20%	u	i	u	13	1%
Cc1cc(C)nc(NC(=S)NC(=O)c2ccccc2F)n1	-24%	-2%	i	-11%	x	-53%
CCOC(=O)N1CCN(Cc2ccccn2)CC1	1%	3%	i	-1%	-17	-4%
Nc1ccccc1NC(=O)c1ccc(CNc2nccc(-c3cccnc3)n2)cc1	69%	x	x	x	x	x
O=C1CCCC1C(=O)Nc1ccc2ccccc2c1 (centres undefined)	x	2%	i	1%	u	-6%
O=C1CC(Sc2ncccn2)C(=O)N1c1ccccc1C(F)(F)F (centres undefined)	2%	1%	i	8%	-80*	-5%
c1ccc(-c2ccc(N3CCCC4(CCNCC4)C3)cc2)cc1	x	-1%	x	x	x	x
Cc1cccc(NC(=O)CNC(=O)COc2ccc(C(=O)c3ccc(F)cc3)cc2)c1C	-25%	12%	u	15µM*	41	u
Cc1ccc2oc(=O)c3cnn(CC(=O)Nc4ccc(Br)cc4C)c3c2c1	x	0%	x	x	x	x
Cc1sc2c(c1C)c(=O)n(CCc1ccccc1)c(=O)n2Cc1ccc(C(C)(C)C)cc1	4%	0%	i	x	x	x
CC1(C)CC(=O)C2=C(C1)NC(Nc1nc3ccccc3o1)=NC2c1ccccc1 (centres undefined)	x	-1%	x	x	x	x
Cc1ccc(CNC(=O)c2ccc3c(c2)NC(=O)C(N2CCOCC2)S3)cc1 (centres undefined)	-15%	-3%	i	4%	-77*	-11%
Cc1ccc(/C=N/NC(=O)CSc2nc3ccccc3c(=O)n2-c2ccccc2)s1	-1%	4%	i	-65%	0	-6%
Clc1ccc2oc3c(Cl)ncnc3c2c1	-3%	1%	i	u	-101*	u
Cc1ccc2nc(NCCCO)nc(-c3ccccc3)c2c1	-26%	-2%	i	u	-4	u
CCOP(=O)(OCC)c1nc(-c2ccc(Cl)cc2Cl)oc1N1CCCCC1	-31%	-1%	i	16µM*	-113*	7%
CCC(=O)N1c2ccccc2CC1C(=O)NCCN1CCN(c2cc(Cl)ccc2C)CC1 (centres undefined)	-8%	0%	i	x	x	x
CCOC(=O)c1cc2c(ccc3ccccc32)oc1=O	-11%	1%	u	-15%	14	-36%
SMILES	ATXN2 expr inh	PINK1 expr mod	ATXN viability	MCF10A rereplic	IL-1B inflam inh	SW480 rerep
CCN(CC)S(=O)(=O)c1cc(NC(=O)Cn2ncc(Cl)c(Cl)c2=O)ccc1C	u	-1%	u	u	-59*	u
FC(F)(F)C(Oc1nc(Nc2ccc(Cl)cc2)nc(N2CCOCC2)n1)C(F)(F)F	-9%	9%	i	u	-76*	-1%[9.22 µM]
CCOC(=O)c1c(C)oc2c1c(C=NCc1ccccn1)c(O)c1ccccc12	u	u	u	12µM*	-94*	u
CC(C)c1ccc(S(=O)(=O)N2CCN(C(=O)C3CCCCC3)CC2)cc1	2%	-1%	i	3%	-1	u
O=C(Cn1nnc(-c2ccccc2NC(=O)c2ccccc2)n1)Nc1ccc2c(c1)OCCO2	-13%	24%[38.3 µM]	i	u	-10	0%
Cc1ccc(C(C)C)c(OCCCNCc2cccnc2)c1	-17%	-3%	i	-2%	-6	9%
CC1(C)Cc2c(C#N)c(N3CCN(C(=O)c4ccccc4Cl)CC3)nc(-c3ccco3)c2CS1	-3%	1%	i	5.8µM*	-10	9.2µM*
Cc1cc(/C=C2/NC(=O)N(Cc3ccccc3F)C2=O)c(C)n1-c1ccccn1	10%	-1%	i	u	19	0.82µM*
O=C(C=C=Nc1ccccc1)C(=O)N=C=Cc1ccccc1	u	2%	28µM*	4.6µM*	-101*	u
CCCCCn1c(=O)[nH]c2cc(C(=O)N3CCN(Cc4ccc5c(c4)OCO5)CC3)ccc2c1=O	u	2%	i	22%	-13	16%
CC(NC(=O)C1CCOCC1)c1nnc2n1CCN(Cc1ccc3ccccc3c1)CC2 (centres undefined)	x	1%	i	x	x	x
Cc1ccnn1-c1ccc(C(=O)N2CCCN(S(=O)(=O)c3ccc(F)cc3)CC2)cc1	x	5%	u	-3%	-1	-4%
CN(Cc1ccccc1)CC(O)COc1ccc(CNCCc2cccnc2)cc1 (centres undefined)	x	2%	u	8%	0	6%
CCn1c(C)cc(/C=C2\NC(=O)N(Cc3ccc(Cl)cc3)C2=O)c1C	-19%	16%[38.3 µM]	i	u	-15	14µM*
CCOc1ccc(OC(=O)c2cn(-c3ccc(C)cc3)c(=O)c3ccccc23)cc1	x	0%	x	x	x	x
